Data on 19 compounds can be found in PubChem BioAssay (NCI).

Assay [1] in a line: NCI Yeast Anticancer Drug Screen. Data for the rad50 strain (AID 155).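 Note: 0% = growth of vehicle-only cultures of the same strain.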 The settings on record: S. cerevisiae rad50 strain growth inhibition; at 50.0 µM; stronger effect = higher value. In outline: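 Vehicle-treated cultures provide the reference for the growth inhibition reported for compound-exposed, repair-deficient yeast.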
Assay [2] in a line: NCI Yeast Anticancer Drug Screen. Data for the mec2-1 strain (AID 157). The settings on record: S. cerevisiae mec2-1 strain, at 50.0 µM, stronger effect = higher value. In outline:
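Cells of the genetically defined mec2-1 yeast strain are incubated with test compound. Inhibition of growth is calculated against vehicle-treated controls.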

The nature of assay [3]: NCI Yeast Anticancer Drug Screen. Data for the sgs1 mgt1 strain (AID 161).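 Note: 0% = growth of cultures given vehicle only.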 Particulars: S. cerevisiae sgs1 mgt1 strain, at 50.0 µM, stronger effect = higher value. In outline:
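Inhibition of yeast growth, normalised to vehicle-treated controls, is reported for a strain bearing genetic alterations in DNA damage repair.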

The nature of assay [4]: NCI Yeast Anticancer Drug Screen. Data for the cln2 rad14 strain (AID 165).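 Note: 0% = growth equal to vehicle treated cultures.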 Particulars: S. cerevisiae cln2 rad14 strain, at 50.0 µM, stronger effect = higher value. In outline: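 The screen exposed genetically defined yeast (cln2 rad14) to test compounds and scored growth inhibition relative to vehicle-treated controls.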
Assay [5] in a line: NCI Yeast Anticancer Drug Screen. Data for the bub3 strain (AID 167). Particulars: S. cerevisiae bub3 mutant strain, at 50.0 µM, stronger effect = higher value. In outline: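 Mutant yeast screening strain plus compound; vehicle-treated cultures serve as the 0% inhibition reference.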
Assay [6] in a line: NCI Yeast Anticancer Drug Screen. Data for the mlh1 rad18 strain (AID 175). The settings on record: S. cerevisiae mlh1 rad18 strain growth inhibition; at 50.0 µM; stronger effect = higher value. In outline: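 Compound-treated yeast growth, normalised to vehicle controls. Strain bears defined DNA repair mutations.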

Molecules are shown by their SMILES. About 79,000 compounds went through this panel and 15% of them were active in at least one assay; those are over-represented in the sample as a whole. Unmarked numbers belong to inactive results. Calls of active or inactive are those of the source. Cut-off read from the data, not from the text of the source: active = growth inhibition above about 70%; inactive = the rest.

On to `COc1ccc2c(ccc[n+]2CC(=O)c2ccc(SC)cc2)c1`, for which the growth inhibition in assay [1] was 1.9%; in assay [2] it was 12.3%; in assay [3] it was 20.1%; in assay [4], 21.4%; in assay [5] it was 19.6%; in assay [6], 0.75%.

Take `Cc1cc(C)c(C#N)c(N)n1`: the growth inhibition is -0.8% in assay [1]; -12.8% in assay [2]; -14.3% in assay [3]; -17.9% in assay [4]; 7.7% in assay [5]; -14.9% in assay [6].

For `OC1CCCCCCCCCCC1C(O)(C(F)(F)F)C(F)(F)F` (centres undefined), the growth inhibition in assay [1] was 99.3% (active); in assay [2], 99.5% (active); in assay [3], 99.8% (active); in assay [4], 99% (active); in assay [5], 99.6% (active); in assay [6], 98.8% (active).

Turning to `CC(=O)Nc1ccc(CCc2ccc(NC(C)=O)cc2)cc1`, the growth inhibition in assay [1] is -2.9%; in assay [2], -13.7%; in assay [3], -7.3%; in assay [4] it was -60.2%; in assay [5], 5.6%; in assay [6], -12.3%.

Consider `OC1(C2(O)CCCCC2)CCCCC1`, for which the growth inhibition in assay [1] is -38.2%; in assay [2], 13.4%; in assay [3] it was 22.1%; in assay [4] it was -32.5%; in assay [5], -11.8%; in assay [6], 3.75%.

For the compound `Cc1cn(C2CC(OC(=O)C(Cc3ccccc3)NC(=O)OCc3ccccc3)C(COC(=O)C(Cc3ccccc3)NC(=O)OCc3ccccc3)O2)c(=O)[nH]c1=O` (centres undefined), the growth inhibition in assay [1] is -14.9%; in assay [2], -3.65%; in assay [3] it was -13.3%; in assay [4], -26.7%; in assay [5] it was -12.9%; in assay [6], 14.3%.

For the compound `CCCCCN1C(=O)N=NC1=S`, the growth inhibition in assay [1] is 4.65%; in assay [2], 8.15%; in assay [3] it was 19.2%; in assay [4], 2.7%; in assay [5], -13.8%; in assay [6] it was -2.5%.

Consider `CC(=O)NNC(=O)c1ccc(Br)cc1`, for which the growth inhibition in assay [1] was 1.3%; in assay [2] it was -16.4%; in assay [3], 0.5%; in assay [4], -3.2%; in assay [5], 21.6%; in assay [6], -1.05%.

For the compound `COc1ccc(CCn2nccc2C)cc1`, the growth inhibition was -60.9% in assay [1]; -4% in assay [2]; -4.3% in assay [3]; -17.9% in assay [4]; -9.4% in assay [5]; -18.4% in assay [6].

Take `O=[N+]([O-])C(=C(N1CCOCC1)N1CCOCC1)/C(Cl)=C(\Cl)Br`: the growth inhibition is -19.2% in assay [1]; -1.1% in assay [2]; -0.6% in assay [3]; -14.1% in assay [4]; 4.5% in assay [5]; 2.55% in assay [6].

For `CCCCCCC1CCC(OC(C)=O)CC1` (centres undefined), the growth inhibition in assay [1] is 5.65%; in assay [2], -4%; in assay [3] it was -1.1%; in assay [4], -0.9%; in assay [5], 1.7%; in assay [6] it was 0.55%.

Regarding `NC(=O)CNC(=O)C(CO)NC(=O)OCc1ccccc1` (centres undefined), the growth inhibition in assay [1] was 2.35%; in assay [2], -10%; in assay [3], 10.7%; in assay [4] it was -6.2%; in assay [5] it was -11.1%; in assay [6], 0.3%.

For the compound `COC(=O)/C(C#N)=C1\CCC(O)N1C` (centres undefined), the growth inhibition in assay [1] is 11.9%; in assay [2] it was -10.8%; in assay [3], 5.8%; in assay [4], 6.2%; in assay [5], 3%; in assay [6], 9.6%.

Take `Cc1cc(C)c([N+](=O)[O-])cc1[N+](=O)[O-]`: the growth inhibition was 7.5% in assay [1]; 5.5% in assay [2]; 9.45% in assay [3]; -1.25% in assay [4]; -3.4% in assay [5]; 5.15% in assay [6].

Regarding `O=C(NC(=S)Nc1ccc([N+](=O)[O-])cc1Cl)c1ccccc1F`, the growth inhibition in assay [1] was 14.2%; in assay [2] it was 6.1%; in assay [3], 20.1%; in assay [4], 21.9%; in assay [5] it was 24.1%; in assay [6] it was 20.1%.

As for `Brc1ccc(-c2ccc(Br)cc2)cc1`, the growth inhibition in assay [1] is -4.45%; in assay [2], -4.35%; in assay [3], 6.25%; in assay [4], -44%; in assay [5], -19.1%; in assay [6], -5.25%.

With `CC1C=CCC2C(=O)OC(=O)C12` (centres undefined), the growth inhibition in assay [1] is 10.3%; in assay [2], -1.65%; in assay [3], -4.65%; in assay [4], -3.8%; in assay [5], -0.75%; in assay [6], 15.6%.

With `O=C(Nc1ccc(NC(=O)Nc2cc(C(F)(F)F)ccc2Oc2ccc(Cl)c(Cl)c2)cc1)Nc1cc(C(F)(F)F)ccc1Oc1ccc(Cl)c(Cl)c1`, the growth inhibition in assay [1] is -28.2%; in assay [2] it was -45.4%; in assay [3], -13.4%; in assay [4], -23.2%; in assay [5] it was -35.1%; in assay [6], -19.7%.

As to `COc1cc([N+](=O)[O-])c(F)cc1F`, the growth inhibition is -0.05% in assay [1]; 0.85% in assay [2]; -0.05% in assay [3]; -20.1% in assay [4]; 9.35% in assay [5]; -3.1% in assay [6].
